# Measurements: PubChem BioAssay AID1345083 (National Center for Advancing Translational Sciences (NCATS), 2018)
# Out of some 94,000 compounds screened, about 6,200 (6.6%) were called active. About 31% were inconclusive and are not listed. The call rests on the fitted dose curve; in most records, active means well fitted inhibition curve with a large enough effect; inconclusive means small, poorly fitted or top-dose-only effect; inactive means flat fitted curve, though single readings scatter. What follows is part of a selection rich in actives, with near analogues and random picks from the rest.
# Experiment: Cytotoxic Profiling in HEK 293 Cell Line of Diverse Libraries Using Quantitative High-Throughput Screening; further: nearly all actives have a fitted effect of over 60% in size
# Details: HEK 293 viability, ATP luminescence (CellTiter-Glo), 48-72 h; series mostly up to 115 µM; activity change, negative = cytotoxicity: at the top concentration
# Procedure, shortened: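 HEK 293 seeded at 250 cells/well receive compound via pintool. After 48 or 72 hr at 37 degree Celsius, 5% CO2 and 95% humidity, CellTiter-Glo is dispensed and luminescence read following 10 min at room temperature.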
# On the % scale 0 is the no-effect control and ±100 the full control effect; potency means the concentration at half of the fitted maximal effect.
SMILES,outcome,"activity change, negative = cytotoxicity",Potency
O=C(NCc1ccccc1)[C@@H]1Cc2nc[nH]c2CN1Cc1cccc(OC(F)(F)F)c1,–,–,70.8 µM (active)
O=C(c1ccccc1F)N1CCCC2(CN[S+](=O)([O-])c3cccnc3N2)C1 (centres undefined),–,-1.19% (inactive),–
O=S(=O)(c1ccccc1)N1CCN(c2ccnc3ccnn23)CC1,–,-19.4% (inactive),–
O=C(Cc1cc(F)c(F)c(F)c1)N1CCC(Cc2cccc(CO)c2)C1 (centres undefined),–,-29.4% (inactive),–
Cc1noc(C)c1[S+](=O)([O-])N1CCn2c(nnc2C2CCCNC2)C1 (centres undefined),–,-2.98% (inactive),–
C=C(C)CCC(C)N1CCC(N2CCC(C(=O)NCc3ccccn3)CC2)CC1 (centres undefined),–,-4.18% (inactive),–
Cc1cccc(-c2cnc3n[nH]c(-c4ccc5c(c4)OCO5)c3n2)c1,–,–,70.8 µM (active)
CNC(=O)CN(C)C(=O)[C@@H]1CN(c2ncccn2)C[C@H]1COC,–,-1.47% (inactive),–
CN(CCc1noc(C2CN(S(=O)(=O)c3ccccc3)C2)n1)C(=O)c1ccncc1,–,-17.8% (inactive),–
Cc1ccc(CS(=O)(=O)N2CCC(C3CCNC3)CC2)cc1C (centres undefined),–,–,89.1 µM (active)
O=C(c1ccc(C(F)(F)F)cc1)N1CCC2(C1)C(=NC1CCCC1)NC(=O)N2c1cccnc1 (centres undefined),–,4.18% (inactive),–
COc1cccc(CC(=O)NC2CCN(c3cn[nH]c(=O)c3)CC2)c1,inactive,–,–
O=C(Cn1nc2c(cc1=O)CCCC2)Nc1nc(-c2ccc3c(c2)OCO3)cs1,–,5.94% (inactive),–
CC1(C)[C@H](Cc2cc(-c3ccccc3)on2)C[C@@H]1NS(C)(=O)=O,–,–,89.1 µM (active)
CN1CC2(CCN(C(=O)c3ccncc3)CC2)CC1C(=O)N1CCOCC1 (centres undefined),–,-3.04% (inactive),–
O=C(c1cnccn1)N1CCC(NCc2cc3n(n2)CCCNC3)CC1,–,-0.759% (inactive),–
Cn1ccc(Nc2nccc3c(=O)cc(-c4ccccn4)oc23)n1,–,-16.5% [at 172 µM] (inactive),–
CNC(=O)c1cc[nH]c1C1CCCN(C(=O)Cc2c[nH]c3ccccc23)C1 (centres undefined),–,3.91% (inactive),–
O=C(NCCCc1ccccc1)c1n[nH]c2c1CN(C(=O)C1CC1)CC2,–,–,11.2 µM (active)
CCc1nc(-c2c3n(c(=O)n(CC(=O)Nc4ccc(C)cc4)c2=O)CCCCC3)no1,–,3.58% (inactive),–
NC(=O)c1cccnc1OC1CCNCC1,–,5.73% (inactive),–
CN1c2cc(C(=O)N3CCC(C(N)=O)CC3)ccc2C(=O)N2CCCCC21 (centres undefined),inactive,–,–
O=C1CCC2(CCCN(C(=O)c3ccc(F)cc3)C2)CN1CCc1cnc[nH]1 (centres undefined),–,-7.95% (inactive),–
COc1ccc(-n2nc(C)c([C@@H]3C=C[C@@H](NC(=O)Nc4ccccc4)C3)c2C)cc1,–,–,50.1 µM (active)
C[C@@H](NC(=O)c1cccnc1)c1c(-c2ccc(F)cc2)noc1C(=O)O,–,4.65% [at 172 µM] (inactive),–

SMILES,outcome,"activity change, negative = cytotoxicity",Potency
O=C1Nc2cnccc2C2(CCN(C(=O)c3ccccc3F)C2)O1 (centres undefined),inactive,–,–
CN1[C@@H](CCC(=O)N2CCN(c3ccccn3)CC2)CNC(=O)[C@@H]2[C@H]1CCN2Cc1csnn1,–,1.42% (inactive),–
O=C(Cn1cccc1-c1nc(-c2ccc(F)cc2)no1)Nc1cc(F)cc(F)c1,–,-13.6% (inactive),–
CCC(C)NC(=O)Cc1csc2nc(C)c(-c3cc(C)n(-c4ccc(C(C)C)cc4)n3)c(=O)n12 (centres undefined),–,-13.3% (inactive),–
Fc1ccc(CN2CC(Oc3ccc(F)cc3F)C2)cc1,–,-5.88% (inactive),–
COc1ccc(C(=O)Nc2cccc(-c3nnc4n3CCCC4)c2)cc1,–,-14.6% (inactive),–
CNC(=O)[C@@H]1CN(C(=O)Cn2c(=O)oc3ccccc32)C[C@H]1c1n[nH]c(C)n1,–,–,inactive
CCOc1nccnc1NC1CCN(C(=O)c2cccnc2)CC1,–,6.7% (inactive),–
COc1ccccc1-c1ccc(CN2CCC(NC(=O)c3ccc(Cl)nc3)C2)cc1 (centres undefined),–,–,50.1 µM (active)
Cc1ccc(N2Cc3c(NC4CCCCC4)ncnc3N(C)CC2=O)cc1,–,-23.9% (inactive),–
C=CCNC(=O)C(NC(=O)c1cccc(OC)c1)C1CCN(C(=O)c2ccccc2F)CC1 (centres undefined),–,-9.02% (inactive),–
CCCNC(=O)NC1CCN(C(=O)N2CC3CC(C2)[C@H]2CCCC(=O)N2C3)CC1 (some centres undefined),inactive,–,–
O=C(NCc1ccc(F)c(F)c1)c1ccc2nnc(-c3cccnc3)n2c1,–,-3.74% (inactive),–
COc1ccccc1-n1c(=O)c(C(=O)N2CCN([S+](=O)([O-])c3cccs3)CC2)nc2cccnc21,–,0.116% (inactive),–
CNC(=O)c1noc([C@@H]2CC(F)(F)CN2Cc2ccc(C)cn2)n1,–,1.02% (inactive),–
COc1ccc(C(=O)N2CCCN(C(=O)C3CC3)C(c3ccccc3)CC(=O)NCC2)cn1 (centres undefined),inactive,–,–
COc1ccc(OC)c(NC(=O)C2CCN(c3cc(C(F)(F)F)ncn3)CC2)c1,inactive,–,–
O=C(Cc1cccc(F)c1)Nc1cnc(-c2cccnc2)nc1,–,-0.423% (inactive),–
COc1ccc(-c2nc3ccncc3[nH]2)cc1,–,–,20 µM (active)
CCOc1ccccc1NC(=O)CN1C(=O)C(c2ccccc2)=NC12CCCC2,–,–,79.4 µM (active)
O=C(NC1CCCCC1)N1CCCCC1c1noc(COCC2CC2)n1 (centres undefined),–,-29.1% (inactive),–
CCOc1ccccc1NC(=O)Cn1c(=O)n(-c2ccccc2)c(=O)c2c1cc(C)n2C,–,-1.28% (inactive),–
CNC(=O)c1cc(C)nc2onc(C3CCCN3C(=O)C3CCCC3)c12 (centres undefined),–,-7.89% (inactive),–
O=C(Cc1cccn1-c1ccccc1)N1CCOCC1,–,8.81% (inactive),–
COc1cccc(CC(=O)NCCc2noc(-c3cccnc3)n2)c1,–,-3.51% (inactive),–

SMILES,outcome,"activity change, negative = cytotoxicity",Potency
CC(C)CN1CCN(C2CCOC3(CCN(S(=O)(=O)c4cccs4)CC3)C2)CC1 (centres undefined),–,-11.3% (inactive),–
O=C(CCC1CCN(S(=O)(=O)c2ccccc2)CC1)NCc1ccccn1,–,-11.2% (inactive),–
O=C(NCc1cccs1)c1nc(-c2cc(Cl)cc(Cl)c2)c2ccccn12,inactive,–,–
Cc1nn(-c2ccccc2)c2c1C(C(C)C)N(C1CCN(C(=O)c3ccc(Cl)nc3)CC1)C2=O (centres undefined),–,-23.4% (inactive),–
COc1ccccc1Nc1ccnc(N2CCN(C(=O)c3ccc(C(F)(F)F)cc3)CC2)n1,–,–,39.8 µM (active)
CCC(=O)N1Cc2ccccc2CC2(CCCN2C)C1 (centres undefined),inactive,–,–
CCn1ccc(C(=O)NC2CCCN(c3cc(-c4ccc(F)cc4)[nH]n3)C2)n1 (centres undefined),inactive,–,–
CCc1ccc(CNC(=O)C2c3ccccc3CC(=O)N2C(C)C)cc1 (centres undefined),–,-27.9% (inactive),–
O=C(CC1CCCCC1)Nc1ccc(-c2nnc3n2CCCC3)cc1,–,-3.57% (inactive),–
O=C(c1ccccc1)N1CCN(C(=O)c2nc3cccnc3n(C3CC3)c2=O)CC1,–,-15.7% (inactive),–
O=C(NCc1cccc(F)c1)C1CN(c2ccccc2)C(=O)N1 (centres undefined),–,4.55% [at 172 µM] (inactive),–
O=[S+]([O-])(c1ccccc1)N1CCCC2(CC(c3ccccn3)=NO2)C1 (centres undefined),–,-4.29% (inactive),–
COc1ccc(N2CC(c3noc(-c4ccc(C(C)(C)C)cc4)n3)CC2=O)cc1 (centres undefined),–,–,44.7 µM (active)
Cc1ccc(-c2cc(C(=O)N3CCOCC3)c3cnn(C)c3n2)c(C)c1,–,-12.7% (inactive),–
O=C(NC1CCCCC1)N1CCCCCC1c1nc(-c2cccnc2)no1 (centres undefined),–,-16.5% (inactive),–
CN(CC1CCOC1)C(=O)c1ccccc1Br (centres undefined),–,-14.7% (inactive),–
O=C(c1ccccc1F)N1CCC2(CC1)C(=O)Nc1ccccc12,–,-0.773% (inactive),–
N#Cc1ccc(CN2CCC3(Cc4ccccc4NC3=O)C2)cc1 (centres undefined),–,–,89.1 µM (active)
Cc1ccc(C(=O)N2CCCC(C(=O)NCc3ccccc3)CCNC(=O)CC2)s1 (centres undefined),–,-11.4% (inactive),–
COc1cc(=O)n2c(c1C(=O)Nc1cc(C)ccc1C)CCCC2,–,5.72% (inactive),–
O=C1NCc2ccccc2CC12CCCCN2Cc1cccc(F)c1F (centres undefined),–,–,50.1 µM (active)
O=C(NCc1ccc2c(c1)OCO2)C1CN(C2CCCCC2)C(=O)N1 (centres undefined),inactive,–,–
Cc1nn(CCO)cc1-c1c(-c2ccccc2)ncn1CC(=O)O,–,-9.19% (inactive),–
CNC(=O)[C@@H]1C[C@@H](O)CN1C1CCN(C(=O)C2(c3ccccc3)CC2)CC1,–,-19.2% (inactive),–
CN1CCN([C@@H]2[C@H](O)[C@H](CO)O[C@@H]2CNS(=O)(=O)c2ccccc2)CC1,–,-0.985% (inactive),–

SMILES,outcome,"activity change, negative = cytotoxicity",Potency
COCCOC1CCOC2(CCN(C(=O)C3(c4ccc(OC)cc4)CC3)CC2)C1 (centres undefined),–,-9.05% (inactive),–
O=C(c1ccccc1Cl)N1CCN(C(=O)c2nc3cccnc3n(Cc3ccccc3)c2=O)CC1,–,-4.8% (inactive),–
O=C(c1c(OCC2CC2)cc(=O)n2c1CCOCC2)N1CCCCCC1,–,-9.09% (inactive),–
CC1(C(=O)O)CCN(C(=O)C2CCCC2)CC1,–,4.11% [at 230 µM] (inactive),–
CC(c1cccs1)N(C)[S+](=O)([O-])c1cccc(C(F)(F)F)c1 (centres undefined),–,-22.4% (inactive),–
COc1ccc(CNC[C@H]2O[C@H](Cc3cc(-c4ccc(OC)cc4)on3)CC[C@@H]2O)cc1,–,–,35.5 µM (active)
CCCn1c(C)cnc1C1CCN(C(=O)C2CCCC2)C1 (centres undefined),–,-0.0753% (inactive),–
CC(C)(C)c1csc(NC(=O)c2ccc3c(c2)OCCN(C2CCC2)C3)n1,–,–,50.1 µM (active)
COc1ccccc1-c1cc(C(=O)NCc2cnn(C)c2)c2c(c1)N(C)CCO2,inactive,–,–
O=C(N1CCCC(Cc2nc(C3CCOCC3)no2)C1)C1(c2ccccc2)CC1 (centres undefined),–,-16.5% (inactive),–
CCCC(NC(C)=O)C(=O)Nc1cccc(NC(=O)Cc2ccccc2)c1 (centres undefined),–,-5.42% (inactive),–
Cc1noc(C)c1[S+](=O)([O-])N1CC(Oc2ccc(F)c(F)c2)C1,–,-8.54% (inactive),–
CC1=C[C@@H](CNC(C)C)[C@H](C(C)C)C[C@H]1Cc1nnc(-c2ccc(C)cc2)o1,–,–,70.8 µM (active)
O=C(NC1CCN(C(=O)N2CC3CC(C2)[C@H]2CCCC(=O)N2C3)CC1)c1ccsc1 (some centres undefined),–,6.66% (inactive),–
CC(=O)N[C@@H]1CN(Cc2cn[nH]c2-c2ccc(F)cc2)C[C@H]1CO,–,-18.7% (inactive),–
CN(C)CCN(C)C(=O)c1ccc2c(c1)NC(C)(COc1ccc3[nH]ccc3c1)CO2 (centres undefined),–,–,112 µM (active)
O=C(Nc1ccccc1F)N1CCc2nnc(C3CC3)n2CC1,–,-8.81% (inactive),–
CN(Cc1cccc2ccccc12)C1CCc2ccccc21 (centres undefined),–,1.89% [at 172 µM] (inactive),–
CCc1nncn1C1CCN(S(=O)(=O)c2cc(F)ccc2OC)CC1,–,-19.1% (inactive),–
CC(C)CN1CC2(CCN(C(=O)c3conc3-c3ccccc3)CC2)CC1=O,–,3.69% (inactive),–
NC(=O)c1ccc(OC2CCN(C(=O)c3ccc(F)cc3)CC2)nc1,–,-29.6% (inactive),–
O=C(c1ccc(Cn2cccn2)o1)N1CCn2nc(C(O)CO)cc2C1 (centres undefined),–,3.08% (inactive),–
COCC(=O)N1C[C@@H](COc2cccnc2)[C@H](c2ccccn2)C1,–,-1.3% (inactive),–
CO[C@H]1CN(C(C)C)[C@H]1C1CCN(C(=O)NCCc2ccccc2)CC1,–,2.29% (inactive),–
